Assay [1] concerns Staphylococcus aureus MW2 delta-mecA (mecA-). The assay is described as follows: normalized GFP fluorescence (growth of mecA- strain) (fraction of control range); higher = more growth of mecA- strain. The conditions noted are these: compound concentration: 150 uM; cefoxitin: subinhibitory; fluorescent label: GFP. An outline of the steps:
(§1)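 Fluorescence from DsRed (540/590) and GFP (485/520) was recorded after 20 h of static growth at 37 °C and 90% humidity. The wells held a 1:1 mix of pre-induced S. aureus MW2 cells, gene-bearing with DsRed and gene-deleted with GFP, in LB with a daily-set subinhibitory antibiotic dose, dispensed at 5 µL/well onto 150 μM compound (1.5% DMSO) in 1536-well plates, single replicate. Each channel was scaled per plate between single-strain control medians, excluding plates with high untreated ratios and rows with DsRed/GFP >10.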

Assay [2] deals with Staphylococcus aureus MW2 (mecA+). The assay is described as follows: normalized DsRed fluorescence (growth of mecA+ strain) (fraction of control range); higher = more growth of mecA+ strain. The conditions noted are these: compound concentration: 150 uM; cefoxitin: subinhibitory; fluorescent label: DsRed. In short, it runs like this:
as §1

Take `CN1CCN(C(c2ccccc2)c2ccccc2)CC1`: the “normalized GFP fluorescence” value in assay [1] is 0.231. Further, in assay [2], the “normalized DsRed fluorescence” value amounted to 1.32.

On to `Cc1ccnc2c1NC(=O)c1cccnc1N2C1CC1`, for which the “normalized GFP fluorescence” value in assay [1] is 0.755. Besides, the “normalized DsRed fluorescence” value in assay [2] worked out at 0.431.

On to `CNCCC(Oc1ccc(C(F)(F)F)cc1)c1ccccc1` (stereo unspecified), for which the “normalized GFP fluorescence” value in assay [1] was -0.00367. Moreover, in assay [2], the “normalized DsRed fluorescence” value was 1.27.

On to `CCOC(=O)C1=C(COCCN)NC(C)=C(C(=O)OC)C1c1ccccc1Cl` (stereo unspecified), for which the “normalized GFP fluorescence” value in assay [1] was -0.0144. The “normalized DsRed fluorescence” value in assay [2] stood at 1.06.

Take `O=c1oc2cc(O)ccc2s1` [Tioxolone]: the “normalized GFP fluorescence” value in assay [1] was 0.428. Also, the “normalized DsRed fluorescence” value in assay [2] is 0.731.

For the compound `C[C@H]1C[C@@H]2[C@H]([C@@H](O)C[C@@]3(C)[C@H]2CC[C@]3(O)C(=O)COC(=O)CCC(=O)O)[C@@]2(C)C=CC(=O)C=C12`, the “normalized GFP fluorescence” value in assay [1] stood at 0.634. Further, the “normalized DsRed fluorescence” value in assay [2] stood at 0.526.

In the case of `CCc1cn([C@H]2C[C@H](O)[C@@H](CO)O2)c(=O)[nH]c1=O`, in assay [1], the “normalized GFP fluorescence” value was 0.343. Moreover, the “normalized DsRed fluorescence” value in assay [2] came out at 0.714.

As to `C[C@H]1[C@H](OC(=O)CCC(=O)O)O[C@@H]2O[C@@]3(C)CC[C@H]4[C@H](C)CC[C@@H]1[C@@]24OO3`, in assay [1], the “normalized GFP fluorescence” value is 0.737. Besides, the “normalized DsRed fluorescence” value in assay [2] is 0.712.

Regarding `CNC(=O)c1cc(Oc2ccc(NC(=O)Nc3ccc(Cl)c(C(F)(F)F)c3)c(F)c2)ccn1` [Regorafenib (BAY 73-4506)], the “normalized GFP fluorescence” value in assay [1] stood at 0.0128. Moreover, the “normalized DsRed fluorescence” value in assay [2] stood at 0.0729.

Regarding `CN1C(C(=O)Nc2ccccn2)=C(O)c2sccc2S1(=O)=O`, the “normalized GFP fluorescence” value in assay [1] worked out at 0.0134. The “normalized DsRed fluorescence” value in assay [2] turned out to be 0.778.

Consider `COC(c1ccccc1)(c1ccccc1)[C@H](Oc1nc(C)cc(C)n1)C(=O)O` [Ambrisentan], for which the “normalized GFP fluorescence” value in assay [1] was 0.466. In addition, the “normalized DsRed fluorescence” value in assay [2] amounted to 0.281.

In the case of `C[C@]12C=CC(=O)C=C1CC[C@@H]1[C@@H]2[C@@H](O)C[C@@]2(C)[C@H]1CC[C@]2(O)C(=O)COC(=O)CCC(=O)O`, the “normalized GFP fluorescence” value in assay [1] worked out at 0.461. Moreover, the “normalized DsRed fluorescence” value in assay [2] came out at 1.04.

For `CN(C)CCCN1c2ccccc2Sc2ccc(Cl)cc21`, the “normalized GFP fluorescence” value in assay [1] was -0.00289. In assay [2], the “normalized DsRed fluorescence” value amounted to 1.26.

Values taken from the supplement of paper PMC7695840.
